# Screens as filed in PubChem.
# FMDV inh = High Throughput Screening for Foot and Mouth Disease Virus Antivirals; FMDV antiviral cell-based qHTS; Potency, µM (titrated, usually from 57.9 µM), inactives show at the highest dose activity change, negative = inhibition, actives largely listed as inhibitors; 410,000 compounds, 1.2% hits; AID 1159524, 2015; calls by dose curve; tested in HEK293T cells; note: read-out not given here; potency is the fitted concentration of half-maximal effect; % is set by controls: 0 for no effect and ±100 for the full control effect; nearly all actives have a fitted effect of over 45% in size
# CHX counter = Cycloheximide Counterscreen for Small Molecule Inhibitors of Shiga Toxin | cell reporter, cycloheximide protein synthesis inhibition counterscreen | max response, % | 300,000 compounds, 12% hits; in the data active = max response mostly above about 13%, no sharp cut-off; inactive = mostly below about 14%; note: read at 38.3 µM for the half of the compounds with a filed dose; 0% is about no effect
# Shiga inhibitor = A qHTS for Small Molecule Inhibitors of Shiga Toxin; Vero cells, Shiga toxin protein synthesis inhibition reporter; 290,000 compounds, 9.2% hits; inhibition, % at 38.7 µM; AID 2315, 2010; in the data active = inhibition mostly above about 28%, no sharp cut-off; inactive = mostly below about 43%; note: 0% is about no effect
# Sm TGR block = qHTS Assay for the Inhibitors of Schistosoma Mansoni Peroxiredoxins; purified TGR, DTNB reduction, TNB absorbance 405 nm; Potency, µM (top dose mostly 114 µM), inactives show top-dose activity change, negative = inhibition, actives largely listed as inhibitors; AID 485364, 2010; 360,000 compounds, 3% hits; active = well fitted inhibition curve with a large enough effect; inconclusive = small, poorly fitted or top-dose-only effect; inactive = no such curve, though single readings can be large or run the other way; note: potency is the fitted concentration of half-maximal effect; % is set by controls: 0 for no effect and ±100 for the full control effect; nearly all actives have a fitted effect of over 60% in size
#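 First, TGR (20 nM dispensed) and NADPH were mixed with compound. Second, a 15 min room-temperature incubation followed. Third, further NADPH and then DTNB were added to start the reaction. Finally, TNB absorbance was monitored kinetically.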
# * hit, by the source's call; u = inconclusive; x = no result given; ! = not active in a repeat; [ ] = remark or other dose. In the library only some 12% were active in any assay of this set; here they are far more common.
SMILES,FMDV inh,CHX counter,Shiga inhibitor,Sm TGR block
Cn1nc([N+](=O)[O-])c(C(C#N)c2ccccn2)c(Cl)c1=O (centres undefined),32µM*,2,13,4.5µM*
O=C(Cc1ccccc1Cl)Nc1nc2ccccc2[nH]1,34%,31*,31*,5%
COc1cc(/C=C2/SC(=S)N(Cc3ccccc3)C2=O)ccc1OCC(=O)O,u,0,x,-1%
COc1ccccc1N=c1sc2ccccc2n1C,x,13*,3,-8%
O=C(c1cc(COc2ccc(F)cc2Cl)on1)N1CCCCCCC1,3%,32*,40*,-4%
CC(=O)c1ccc(N2CCN(S(=O)(=O)c3ccc4c(c3)NC(=O)CC(=O)N4)CC2)cc1,8%,24*,55*,-25%
CCOC(=O)c1ccc(NC(=O)CCC(=O)N2CCSc3ccccc32)cc1,-9%,x,x,-5%
COc1ccc(-c2nnc(SCC(=O)N3CCCC3)o2)cc1,45%,33*,67*,0%
COc1ccc(-n2c(-c3ccc(C)cc3)cc3c2CC(C)(C)CC3=O)cc1Cl,u,x,x,5%
CSc1nc(SCC(=O)NCc2ccco2)c2c3c(sc2n1)COC(C)(C)C3,u,7,28,-18%
COc1ccc(CCC(=O)Nc2ccc3c(c2)OCO3)cc1,31%,11,16,-1%
CN1CCN(C(=S)Nc2cc([N+](=O)[O-])ccc2Cl)CC1,39%,11*,-2,-1%
Cc1cccc(NC(=S)N2CCN(S(=O)(=O)c3ccccc3)CC2)c1,1%,-1,-6,4%
COCCN(C(=O)c1ccccc1F)c1nc(-c2ccc(OC)cc2)cs1,8%,-2,11,12%
O=C(Cn1nc(-c2cccc(Cl)c2)ccc1=O)Nc1ccccc1Br,-8%,4,-13,3%[57.1 µM]
Cc1sc2nc(-c3ccccc3)oc(=O)c2c1C,51%,66*,113*,1%
O=C(COc1ccccc1Br)NC1CCCC1,-17%,32*,78*,0%
CCN(CC)CCCN1C(=O)C(O)=C(C(=O)c2sc(C)nc2C)C1c1ccc(C)o1 (centres undefined),x,-3,-5,-29%
Cc1cccc(-c2nc(CN3CCN(C(=O)C4CCCO4)CC3)cs2)c1 (centres undefined),-26%,7.6*,7,-1%
Cc1ccc(Cl)cc1Nc1nc2ccccc2n2c(C)nnc12,-15%,x,x,5%
O=C(CSCc1ccco1)c1ccc(Cl)s1,x,25*,108*,28µM*
CNC(=O)c1c(NC(=O)c2nc(SCc3ccc(C)cc3)ncc2Cl)sc2c1CCCC2,24%,x,x,-1%
O=S(=O)(c1ccccc1)c1nc(-c2ccco2)oc1NCCCN1CCOCC1,13%,-2,14,28µM*
Cc1ccccc1-c1nc(CS(=O)(=O)CC(=O)NCc2cccc(Cl)c2)c(C)o1,-9%,x,x,-13%
CC1(C)CC(CC(=O)Nc2ccc([N+](=O)[O-])cc2)C(=O)O1 (centres undefined),-3%,2,-6,1%
SMILES,FMDV inh,CHX counter,Shiga inhibitor,Sm TGR block
C=CCC1(CC=C)CCCN1C(=O)C1CCC(=O)N(CCc2ccccc2)C1 (centres undefined),48%,77*,102*,3%
CCOC(=O)C1CCN(S(=O)(=O)c2cccc(-c3cn4cc(Cl)ccc4n3)c2)CC1,u,7,14,-7%
CN(C)C(=O)c1cc(C(=O)c2ccccc2Br)c[nH]1,13%,11,48,-6%
Cc1cc(S(=O)(=O)C(CNC(=O)c2ccc(OC(C)C)cc2)c2cccs2)ccc1F (centres undefined),u,x,x,-11%
O=C(/C=C/c1ccc(Cl)c(Cl)c1)NC1=NCCS1,59%,35*,79*,x
Cc1cccc(N2CCN(C(c3ccccc3)c3nnc(-c4ccccc4Cl)o3)CC2)c1C (centres undefined),-7%,x,x,7%
S=C(c1ccc(-c2ccc(Cl)cc2Cl)o1)N1CCCC1,11%,18*,22,-25%
CC1CCCCN1CCCNC(=O)c1[nH]c2ccccc2c1Sc1ccc(Cl)cc1 (centres undefined),-24%,x,x,-6%
Cc1ccc(-c2csc(NC(=O)c3ccco3)n2)cc1C,-9%,34*,149*,1%
O=C1CC(Sc2cccs2)C(=O)N1c1ccccc1 (centres undefined),28%,-3,-3,6.3µM*
O=S(=O)(c1ccccc1)c1nnn2c1nc(Nc1ccccc1)c1cc(Cl)ccc12,0%,x,x,3%
CCC(OC(=O)c1cccs1)C(=O)NCc1ccco1 (centres undefined),-14%,3,2,56µM*
CC(=O)c1ccc(N2CCN(C(=O)CN(C)S(=O)(=O)c3cnc[nH]3)CC2)cc1,14%,39*,42,-5%
Cc1cc(C)nc(NS(=O)(=O)c2ccc(NC(=S)NC(=O)C(C)(C)C)cc2)n1,112%,-2,-8,u
COc1cc(OC)cc(C(=O)Nc2cccc3nc(C)ccc23)c1,12%,-2,1,6%
Cc1cc(C)cc(C(=O)Nc2ccc(-c3nc4ncccc4o3)cc2)c1,0%,x,x,6%
O=C(Nc1nc2ccccc2s1)c1ccccc1[N+](=O)[O-],62%,46*,60*,-21%
Cc1cc(O)cc2c1O[C@](C)(CCC[C@H](C)CCC[C@H](C)CCCC(C)C)CC2,x,-1,5,x
COCC(C)N=C1NN=C(c2ccc(NC(C)=O)cc2)CS1 (centres undefined),15%,22*,44,-26%
CCN(CC)c1ccc(/C=C(/C#N)C(=O)NC(C)C)o1,41%,26*,60*,x
COC(=O)c1ccc2c(c1)N(C)CCS2,-5%,-1,8,-2%
Cc1ccc2cc(/C=N/Nc3nc4ccccc4[nH]3)c(Cl)nc2c1,7%,55*,93*,-8%
O=C(OCCOc1cccc(Cl)c1)c1ccc2ncsc2c1,27%,17*,34,0%
Cc1ccccc1-c1nc2ccccc2[nH]1,51%,46*,95*,-22%
Cc1ccc2c(c1)-c1c(cnn1CC(=O)N1CCN(c3cccc(C(F)(F)F)c3)CC1)CO2,u,x,x,-8%
SMILES,FMDV inh,CHX counter,Shiga inhibitor,Sm TGR block
C=CCSc1nn2c(=O)c3ccccc3nc2s1,22%,35*,48*,7%
CCc1ccccc1NC(=O)CSC1=Nc2ccccc2C2=NC(Cc3ccccc3)C(=O)N12 (centres undefined),-9%,x,x,-1%
O=S(=O)(Nc1ccc(-c2ccc(N3CCCC3)nn2)cc1)c1cccc(C(F)(F)F)c1,17%,x,x,-10%
Cc1ccc(C)c(NC(=S)N2CCN(c3ccccn3)CC2)c1,3%,0,-8,-20%
C=CCSc1nnc2c(n1)OC(c1cccnc1)N(C(C)=O)c1ccccc1-2 (centres undefined),21%,2,-31,-2%
Cc1ccc2c(c1)C(c1ccc(F)cc1)N(C(=O)c1cccc(C(F)(F)F)c1)CC(=O)N2 (centres undefined),23%,x,x,-1%
COc1ccc(OC)c(Nc2nc(-c3cccs3)cs2)c1,x,23*,17,-9%
